Reference: PubChem BioAssay (NCATS)
Records with an inconclusive call do not appear. A number with no mark means an inactive call. Calls of active or inactive are those of the source. The call rests on the fitted dose curve; in most records, active means well fitted inhibition curve with a large enough effect; inconclusive means small, poorly fitted or top-dose-only effect; inactive means flat fitted curve, though single readings scatter.

Experiment: qHTS to identify inhibitors of the type 1 interferon - major histocompatibility complex class I in skeletal muscle: primary screen against the NCATS Pharmaceutical Collection (AID 1347407)
Conditions: human skeletal muscle cells, IFN-b-induced MHC-I HiBiT luminescence, 24 h; series mostly up to 45.9 µM; activity change, negative = inhibition: at the top concentration
Summary of the method: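 Immortalized human myoblasts (C25cl48) with HiBiT knocked into endogenous HLA-B*08:01 were stimulated with 4 ng/ml IFN-beta and treated with compounds (8-point, 1:5, top 46 uM final) for 24 h at 37 C; HiBiT lytic luminescence read.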
On the % scale 0 is the no-effect control and ±100 the full control effect; potency means the concentration at half of the fitted maximal effect.

In order of rising “activity change, negative = inhibition” value:
1. CC(=O)N(O)CCCCCNC(=O)CCC(=O)N(O)CCCCCNC(=O)CCC(=O)N(O)CCCCCN  -24.2%
2. O=C(Nc1ccc(Cl)c(Cl)c1)C1CC1  -22.1%
3. Cc1c(C)n(Cc2ccccc2)c2ccc(C(=O)OCCN(C)C)cc12  -20.5%
4. Nc1ccn([C@@H]2O[C@H](CO)[C@@H](O)C2(F)F)c(=O)n1  -18.3%
5. C/C=C(/C(=C/C)c1ccc(O)cc1)c1ccc(O)cc1  -16.9%
6. CC1(C)O[C@@H]2C[C@H]3[C@@H]4C[C@H](F)C5=CC(=O)C=C[C@]5(C)[C@H]4[C@@H](O)C[C@]3(C)[C@]2(C(=O)CO)O1  -16.7%
7. COc1c(C)c2c(c(O)c1C/C=C(\C)CCC(=O)O)C(=O)OC2  -16.3%
8. COc1cc2c(cc1OC)C(C(C(=O)N(CCc1ccc(OC)c(OC)c1OC)CCc1ccc(OC)c(OC)c1OC)c1ccccc1)=NCC2 (stereo unspecified)  -15.2%
9. CC(=O)c1ccc2c(c1)N(CCCN1CCC(CCO)CC1)c1ccccc1S2  -12.3%
10. CC(=O)OCC(=O)[C@@]1(O)CC[C@H]2[C@@H]3CCC4=CC(=O)C=C[C@]4(C)[C@H]3[C@@H](O)C[C@@]21C  -11.3%
11. CC(=O)O[C@]1(C(C)=O)CC[C@H]2[C@@H]3C[C@H](C)C4=CC(=O)CC[C@]4(C)[C@H]3CC[C@@]21C  -10%
12. C=CCc1ccc(O)c(OC)c1  -5.28%
13. CC/C(=C(/CC)c1ccc(O)cc1)c1ccc(O)cc1  -4.61%
14. N[C@H](Cc1c[nH]c2ccccc12)C(=O)O  -2.66%
15. CCCCCC=CCC=CCCCCCCCC(=O)OCC  -2.1%
16. CCN1CCC[C@H]1CNC(=O)c1c(OC)ccc(Br)c1OC  -1.75%
17. Cc1c(N(C)CS(=O)(=O)O)c(=O)n(-c2ccccc2)n1C  -1.56%
18. O=C(CCN1CCC(c2ccccc2)C1)c1ccc2c(c1)OCCO2 (stereo unspecified)  -1.19%
19. Oc1ccc(Cl)c2cccnc12  -0.2%
20. CN(C)CC/C=C1/c2ccccc2COc2ccc(CC(=O)O)cc21  1.88%
21. O=C1c2ccccc2C(=O)C1c1ccccc1  17.5%
22. COC(=O)[C@@H]1CC2=CC(=O)CC[C@]2(C)[C@@]23O[C@@H]2C[C@@]2(C)[C@@H](CC[C@@]24CCC(=O)O4)[C@H]13  18.7%

With `COc1cccc2c1C(=O)c1c(O)c3c(c(O)c1C2=O)C[C@@](O)(C(=O)CO)C[C@@H]3O[C@H]1C[C@H](N)[C@H](O)[C@H](C)O1` the Potency was 23.6 µM (active).
With `COc1cc(C=C2CCC/C(=C\c3ccc(O)c(OC)c3)C2=O)ccc1O` the Potency was 14.9 µM (active).
With `COc1cccc2c1C(=O)c1c(O)c3c(c(O)c1C2=O)C[C@@](O)(C(C)=O)C[C@@H]3O[C@H]1C[C@H](N)[C@H](O)[C@H](C)O1` the Potency was 3.33 µM (active).

With `NC[C@H]1O[C@H](O[C@H]2[C@H](O)[C@@H](O[C@H]3O[C@H](CO)[C@@H](O)[C@H](N)[C@H]3O)[C@H](N)C[C@@H]2N)[C@H](N)[C@@H](O)[C@@H]1O` the “activity change, negative = inhibition” value was -0.0595% [at 19 µM].
